FLuc counter: qHTS profiling assay for firefly luciferase inhibitor/activator using purifed enzyme and Km concentrations of substrates (counterscreen for miR-21 project); Luciferin 4-monooxygenase (Photinus pyralis), P08659; purified FLuc, Km substrates, luminescence inhibition; Potency, µM (top dose mostly 57.5 µM), for inactives: at the highest dose activity change, negative = inhibition, actives largely listed as inhibitors; 360,000 tested, 6.9% active;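 further: plate controls were vehicle for no effect and reference inhibitor for full effect; nearly all actives have a fitted effect of over 55% in size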
Target sequence (P08659 whole entry, looked up): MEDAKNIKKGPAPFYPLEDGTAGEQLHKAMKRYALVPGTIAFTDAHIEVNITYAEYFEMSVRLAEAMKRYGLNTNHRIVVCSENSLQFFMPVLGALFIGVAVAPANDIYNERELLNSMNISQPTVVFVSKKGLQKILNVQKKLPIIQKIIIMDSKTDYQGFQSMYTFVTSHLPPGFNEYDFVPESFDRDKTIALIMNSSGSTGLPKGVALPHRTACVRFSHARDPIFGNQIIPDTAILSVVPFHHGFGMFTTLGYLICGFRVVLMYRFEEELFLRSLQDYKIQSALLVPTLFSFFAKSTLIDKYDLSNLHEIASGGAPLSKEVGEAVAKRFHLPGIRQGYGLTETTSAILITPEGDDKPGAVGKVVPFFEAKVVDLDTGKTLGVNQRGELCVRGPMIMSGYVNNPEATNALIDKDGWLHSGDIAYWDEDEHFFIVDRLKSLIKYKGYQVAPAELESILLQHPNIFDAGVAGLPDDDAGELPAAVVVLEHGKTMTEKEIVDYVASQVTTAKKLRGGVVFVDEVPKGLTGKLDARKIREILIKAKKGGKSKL
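Biochemical qHTS of compounds, final roughly 60 µM downward over six points, against 10 nM purified firefly luciferase using Km concentrations of substrates (10 uM D-luciferin, 10 uM ATP) in Tris acetate pH 7.5 buffer; luminescence output.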
NPC1 prom act: qHTS Assay for NPC1 Promoter Activators. Huh7 NPC1 promoter luciferase reporter, 24 h. Potency, µM (highest dose often 9.22 µM), for the others: at the highest dose activation, most hits filed as activators. 320,000 tested, 2.4% active; further: % of control where 0% means no effect; nearly all actives have a fitted effect of over 60% in size
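NPC1 promoter–luciferase Huh7 cells; 24 h compound; luminescence.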
ELG1 genotox: qHTS screen for small molecules that induce genotoxicity in human embryonic kidney (HEK293T) cells expressing luciferase-tagged ELG1 | Potency, µM (highest dose often 46 µM), for the others: at the top dose activity change, positive = activation, usual class: activators | HEK293T ELG1-luciferase reporter, luminescence, 16 h | 330,000 tested, 1.3% active | AID 504466, 2011; further: % of control where 0% means no effect; nearly all actives have a fitted effect of over 60% in size
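Genotoxic stress is detected as increased luminescence from luciferase-tagged ELG1 in HEK293T cells, measured with ONE-Glo after a 16 hr treatment at 37 °C.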
KinaseGlo FLuc: Counterscreen for Luciferase (Kinase-Glo TM) Inhibition. Luciferin 4-monooxygenase (Photuris pensylvanica), Q27757. Kinase-Glo luciferase, ATP luminescence, 8 min. Potency, µM (series often up to 38.3 µM), for inactives: top-dose activity change, negative = inhibition, actives largely listed as inhibitors. 200,000 tested, 0.28% active. AID 1379, 2008; further: on the % scale 0 is the no-effect control and ±100 the full control effect; nearly all actives have a fitted effect of over 60% in size
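Inhibition of Kinase-Glo luciferase light generation was assessed at 10 uM ATP in pH 7.2 imidazole buffer, with luminescence measured after eight minutes at ambient temperature.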
Rab9 promoter act: qHTS Assay for Rab9 Promoter Activators; Huh7 Rab9 promoter-luciferase reporter, luminescence, 24 h; Potency, µM (highest dose often 9.22 µM), without a hit: at the highest dose activation, negative = inhibition, most hits filed as activators; 320,000 tested, 2.8% active; AID 485297, 2010; further: % of control where 0% means no effect; nearly all actives have a fitted effect of over 60% in size
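Using Huh7 cells stably transfected with Rab9 promoter–luciferase, compounds were incubated 24 h at 37 °C, 5% CO2; luciferase luminescence was read 10 min after reagent addition.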
SMN2 splice enh: qHTS Assay for Enhancers of SMN2 Splice Variant Expression; HEK293 SMN2-luciferase splicing reporter, luminescence, 30-36 h; 210,000 tested, 2.8% active; AID 1458, 2008; Potency, µM (doses to about 46.1 µM), without a hit: at the highest dose activity change, positive = activation, actives largely listed as activators; further: % of control where 0% means no effect; nearly all actives have a fitted effect of over 55% in size
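qHTS luciferase splicing reporter: luminescence rises when SMN2 exon 7 is included in transfected HEK293 cells. Compound exposure lasted 30-36 h at 37C, with 4.5 mM final sodium butyrate as control, followed by a ONE-Glo read.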
* = called active by the depositor; ? = inconclusive; nt = no result shown; [ ] = remark or other dose. A selection: hits, their analogues and other compounds. The true share with any hit is near 7.4%. The call rests on the fitted dose curve; in most records, active means well fitted curve in the direction sought with a large enough effect; inconclusive means small, poorly fitted or top-dose-only effect, or another doubt; inactive means no such curve, though single readings can be large; an effect the other way counts as inactive or inconclusive. Potency means the concentration at half of the fitted maximal effect.

SMILES | FLuc counter | NPC1 prom act | ELG1 genotox | KinaseGlo FLuc | Rab9 promoter act | SMN2 splice enh
C[N+]1(C)CCC[C@H]1C(=O)[O-] | nt | nt | nt | 2.6%[17.1 µM] | nt | -2.1%[20.6 µM]
O=C(OCC(=O)N1CCCC1)c1ccccc1O | 15.1µM* | 2.82µM* | ? | nt | ? | nt
Cc1cccc(NC(=O)c2cnc3sccn3c2=O)c1C | 2.69µM* | ? | 4.11µM* | -1.8% | 1.12µM* | 5.62µM*
Cc1cc(C)c2c(n1)sc1c(=O)n(-c3ccccc3C(F)(F)F)nnc12 | -5.5% | nt | nt | nt | nt | 3.2%
CSc1nc(C)cc(Nc2ccc(O)c(CN3CCCCC3)c2)n1 | nt | nt | nt | -3.7%[7.66 µM] | nt | -3.8%[9.22 µM]
Cc1ccc(/C=C2\SC(=S)N(CCCC(=O)Nc3ccccn3)C2=O)cc1 | 13.5µM* | -27.2% | -6.5% | 4.2% | -18.7% | -62.4%
CC[n+]1c(/C=C/c2ccc(OC)c(OC)c2)ccc2ccccc21 | 3.38µM* | 14.5% | 10.3µM* | nt | 4.5% | nt
O=C1c2ccccc2NC(c2ccc(O)cc2)N1/N=C/c1ccc(O)cc1 (stereo not given) | -19.2% | 15.3% | 16.0% | -1.4% | 29.6% | -8.7%[1.84 µM]
c1ccc(-c2nc(NCC3CCCO3)c3oc4ccccc4c3n2)cc1 (stereo not given) | 15.1µM* | 0.5% | -7.8% | 1.8% | -11.5% | -16.4%
COc1ccc(OC)c(NC(=O)COc2ccc3c(c2)CCC3)c1 | -26.7% | -2.3% | 1.1% | nt | -8.6% | nt
N#C/C(=C/c1ccncc1)c1nc2ccccc2c(=O)[nH]1 | ? | -2.4% | -0.5% | nt | -8.1% | nt
CC(C(=O)O)N1C(=O)/C(=C/C=C/c2ccco2)SC1=S (stereo not given) | 16.9µM* | 8.4% | 0.4% | -3.4% | 0.6% | -8.9%
Cc1ccc(SCC(=O)Nc2ccc(-c3nc4ccccc4[nH]3)cc2)cc1 | -8.2% | ? | ? | 0.0% | ? | 5.62µM*
COc1ccc(/C=C(\C#N)c2cc(OC)c(OC)cc2[N+](=O)[O-])cc1 | 9.53µM* | 2.3% | 2.9% | nt | -5.1% | nt
Cc1cnc(NC(=O)C2COc3ccccc3O2)s1 (stereo not given) | 0.675µM* | 0.1µM* | ? | -20.4% | 0.316µM* | 10µM*
CN(C)S(=O)(=O)c1ccc(C(=O)Nc2ccc3c(c2)CCC3)cc1 | 19µM* | ? | 7.1% | nt | ? | nt
CSc1cccc(NC(=O)N2CCN(S(=O)(=O)c3ccc4c(ccn4C)c3)CC2)c1 | -4.5% | nt | nt | nt | nt | nt
CCn1nc(NC(=O)c2ccccn2)c2cc3cc(C)ccc3nc21 | 9.53µM* | 18.2% | -1.0% | -9.0% | 2.9% | 19.0%
CCn1c(SCC(=O)NC(=O)Nc2ccc3c(c2)OCCO3)nnc1-c1cccs1 | 19µM* | 1.7% | 12.9% | -5.5% | 7.6% | -9.0%
O=C(O)c1cccc(NC2=Nc3cccc4cccc2c34)c1 | 0.477µM* | 0.447µM* | 7.3µM* | nt | ? | nt
CCc1onc(C)c1C(=O)Nc1ccc2c(c1)OCO2 | 1.6% | -1.0% | 1.4% | nt | -6.4% | nt
CC(=O)CC(=O)Nc1ccccc1 | nt | nt | nt | nt | nt | 4.2%
COC(=O)Nc1ccc(OCC(=O)N2CCOCC2)cc1 | 4.8% | -3.1% | 0.2% | -3.1% | -4.2% | 5.9%
CSc1ncccc1C(=O)OCC(=O)c1cc(C)n(CC2CCCO2)c1C (stereo not given) | 0.601µM* | 1.12µM* | ? | nt | 0.398µM* | nt
CCOC(=O)c1ccc(NC(=O)CC2C(=O)N(c3cccc(OC)c3)C(=O)N2Cc2cccnc2)cc1 (stereo not given) | -17.3% | nt | nt | nt | nt | nt
Cc1cc(C)nc(NC(=O)c2cc3ccccc3o2)n1 | -8.7% | 14.7% | 4.9% | -12.0% | 14.8% | -5.5%
